Assay [1] deals with Androgen receptor (Homo sapiens) (UniProt P10275). The assay is described as follows: ATG_AR_TRANS: Attagene TRANS-FACTORIAL HepG2 Assay for human Androgen Receptor (AR) (AID 2282973). The conditions noted are these: HepG2 Attagene TRANS-FACTORIAL AR reporter transcription. The gist of the method:
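Steps: transfect HepG2 with multiple GAL4-UAS reporter transcription units (TRANS format, exogenous NR-Gal4 protein); dose 24 h; isolate RNA, reverse-transcribe, PCR-amplify, FAM-label, HpaI-digest; resolve by capillary electrophoresis. Positive direction vs DMSO.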

Assay [2] has as its target human Aurora Kinase A - serine/threonine-protein Kinase 6 (AurA), AURKA (gene 6790) (UniProt O14965). The assay is described as follows: NVS_ENZ_hAurA: NovaScreen (NVS) Enzymatic Assay for human Aurora Kinase A - serine/threonine-protein Kinase 6 (AurA) (AID 2283142). The gist of the method: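 Recombinant human AurA activity read by fluorescence after mobility-shift separation of product from substrate; 1 hour incubation. Chemicals first run in duplicate at 25 uM, then concentration series to 50 uM if over threshold; fitted relative to DMSO.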

In assay [3] the target is human Fibroblast Growth Factor Receptor 1 (FGFR1), FGFR1 (gene 2260) (UniProt P11362). Nature of the assay: NVS_ENZ_hFGFR1: NovaScreen (NVS) Enzymatic Assay for human Fibroblast Growth Factor Receptor 1 (FGFR1) (AID 2283159).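 Also: hits lower the signal so potencies describe inhibitors of the kinase.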 The gist of the method: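 Cell-free recombinant kinase with fluorescent substrate, product separated by electrophoretic mobility shift; read 1 hour after dosing, loss of signal relative to DMSO. Initial screen in duplicate at 25 uM, actives followed in concentration series.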

For assay [4], the system named is rat Monoamine Oxidase, MAO-A, Peripheral (MAOAP), gene 29253. The assay is described as follows: NVS_ENZ_rMAOAP: NovaScreen (NVS) Enzymatic Assay for rat Monoamine Oxidase, MAO-A, Peripheral (MAOAP) (AID 2283237). The gist of the method:
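Scintillation counting tracked MAO-A activity in a cell-free rat liver mitochondrial membrane prep, read 1.17 hours after compound addition. Single-point duplicate testing at 25 uM preceded concentration-response follow-up; activity was fitted relative to DMSO.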

In assay [5] the target is rat Monoamine Oxidase, MAO-B, Central (MAOBC), Maob (gene 25750) (UniProt P19643). Nature of the assay: NVS_ENZ_rMAOBC: NovaScreen (NVS) Enzymatic Assay for rat Monoamine Oxidase, MAO-B, Central (MAOBC) (AID 2283238). Summed up: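 Actives from a duplicate 25 uM screen went on to singleton concentration-response with a 50 uM maximum. Enzyme source was rat brain tissue MAO-B, assayed cell-free. Radiolabelled product was counted by scintillation 1.17 h post-dose, with signal loss relative to DMSO.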

Assay [6] addresses rat Monoamine Oxidase, MAO-B, Peripheral (MAOBP), Maob (gene 25750) (UniProt P19643). The assay is described as follows: NVS_ENZ_rMAOBP: NovaScreen (NVS) Enzymatic Assay for rat Monoamine Oxidase, MAO-B, Peripheral (MAOBP) (AID 2283242).
The test system of assay [7] is rat Monoamine Oxidase, MAO-A, Central (MAOAC), gene 29253. Nature of the assay: NVS_ENZ_rMAOAC: NovaScreen (NVS) Enzymatic Assay for rat Monoamine Oxidase, MAO-A, Central (MAOAC) (AID 2283243).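 Also: potency refers to inhibition seen as signal drop below DMSO baseline.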 The gist of the method: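 Single-concentration duplicate testing at 25 uM, then concentration-response for actives, in a lysate-based radiodetection MAO-A activity assay from rat brain. Enzyme activity measured 1.5 hours post-dosing; DMSO served as negative control and baseline.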

Assay [8] has as its target human MET Proto-Oncogene, Receptor Tyrosine Kinase (MET), MET (gene 4233) (UniProt P08581). Nature of the assay: NVS_ENZ_hMet: NovaScreen (NVS) Enzymatic Assay for human MET Proto-Oncogene, Receptor Tyrosine Kinase (MET) (AID 2283180). Summed up:
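Hits from a 25 uM duplicate screen were retested in concentration series up to 50 uM. Enzyme activity was measured by fluorescence after electrophoretic separation of product from substrate, 1 h after compound addition, relative to DMSO.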

The target in assay [9] is human Matrix Metalloproteinase-1 (MMP1), MMP1 (gene 4312) (UniProt P03956). Nature of the assay: NVS_ENZ_hMMP1: NovaScreen (NVS) Enzymatic Assay for human Matrix Metalloproteinase-1 (MMP1) (AID 2283181). Summed up:
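Cell-free fluorescent substrate assay of human MMP1, read after 1 h. A single 25 uM duplicate screen was followed by concentration series to a maximum of 50 uM for actives meeting threshold; inhibition analysed against DMSO baseline.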

Assay [10] has as its target rat Oxytocin Receptor (OXT), Oxtr (gene 25342) (UniProt P70536). The assay is described as follows: NVS_GPCR_rOXT: NovaScreen (NVS) G Protein-Coupled Receptor Assay for rat Oxytocin Receptor (OXT) (AID 2283330). Summed up:
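Binding to rat uterine membrane receptor was followed by scintillation counting of filter-trapped radioligand after 1 h. A 25 uM duplicate single-point screen preceded concentration series with a top of 50 uM. Signal loss was analysed relative to DMSO.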

Assay [11] has as its target human Acetylcholinesterase (AChE), ACHE (gene 43) (UniProt P22303). The assay is described as follows: NVS_ENZ_hAChE: NovaScreen (NVS) Enzymatic Assay for human Acetylcholinesterase (AChE) (AID 2283129). Summed up:
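Actives from a duplicate single-point screen (25 uM) were followed up in concentration series. Enzyme activity read by absorbance (colorimetric) 0.33 hour after dosing, cell-free, normalized to DMSO, with loss of signal scored.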

Assay [12] deals with Bile acid receptor (Homo sapiens) (UniProt Q96RI1). Nature of the assay: NVS_NR_hFXR_Agonist: NovaScreen (NVS) Nuclear Receptor Binding Assay for human Farnesoid X Receptor Agonism (FXR) (AID 2283347). Summed up:
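Agonist-mode FXR assay read by time-resolved FRET 1 h after compound addition, using isolated human receptor protein without cells. Duplicate 25 uM single-point primary screen, concentration series for confirmed actives; DMSO as baseline.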

Assay [13] has as its target human Phosphatase and Tensin Homolog (PTEN), PTEN (gene 5728) (UniProt P60484). Nature of the assay: NVS_ENZ_hPTEN: NovaScreen (NVS) Enzymatic Assay for human Phosphatase and Tensin Homolog (PTEN) (AID 2283203). The gist of the method:
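Loss of fluorescent product signal after mobility-shift separation reports PTEN activity, recombinant human enzyme, 1 h after compound addition. Single 25 uM duplicate screen, then concentration-response on actives; DMSO baseline.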

Assay [14] addresses human Ephrin type-A Receptor 2 (EphA2), EPHA2 (gene 1969) (UniProt P29317). The assay is described as follows: NVS_ENZ_hEphA2: NovaScreen (NVS) Enzymatic Assay for human Ephrin type-A Receptor 2 (EphA2) (AID 2283155). Summed up:
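Enzyme activity of recombinant EphA2 read by fluorescence after mobility-shift separation, 1 h after dosing. Chemicals first tested at 25 uM (duplicate); those passing threshold run as concentration series, top 50 uM, single replicate, relative to DMSO.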

Assay [15] deals with human p21 Activated Kinase 4 (PAK4), PAK4 (gene 10298) (UniProt O96013). Nature of the assay: NVS_ENZ_hPAK4: NovaScreen (NVS) Enzymatic Assay for human p21 Activated Kinase 4 (PAK4) (AID 2283189). The gist of the method:
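Extracted PAK4 enzyme activity read by fluorescence with mobility-shift separation 1 h after chemical addition. Duplicate single-concentration screen at 25 uM, DMSO as negative control.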

Assay [16] has as its target human Tyrosine Protein Kinase Receptor Tie-2 (Tie2), TEK (gene 7010) (UniProt Q02763). The assay is described as follows: NVS_ENZ_hTie2: NovaScreen (NVS) Enzymatic Assay for human Tyrosine Protein Kinase Receptor Tie-2 (Tie2) (AID 2283225). The gist of the method: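 Substrate and product were separated by mobility shift and detected by fluorescence after a 1-hour reaction with recombinant Tie2. Chemicals passing a 25 uM single-point screen were titrated to a maximum of 50 uM. Results were normalized to DMSO baseline.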

The target in assay [17] is Voltage-dependent N-type calcium channel subunit alpha-1B (Rattus norvegicus) (UniProt Q02294). Nature of the assay: NVS_IC_rCaChN: NovaScreen (NVS) Ion Channel Assay for rat Calcium Channel, Type N (CaChN) (AID 2283317).
Assay [18] concerns the target human Caspase 10 (CASP10), CASP10 (gene 843) (UniProt Q92851). The assay is described as follows: NVS_ENZ_hCASP10: NovaScreen (NVS) Enzymatic Assay for human Caspase 10 (CASP10) (AID 2283133). The gist of the method: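 Fluorescence-intensity enzyme read-out of E. coli-expressed CASP10 activity, 1 h after compound. Single-point duplicates at 25 uM preceded concentration-response testing (top 50 uM) of hits; inhibition expressed as signal loss versus DMSO.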

Assay [19] is described as follows: ATG_M_32_XSP2: Attagene TRANS-FACTORIAL Multi-Species (XSP2) HepG2 Assay for M19 Transcription Factor (Internal Marker) (AID 2283826). Summed up:
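Transfected HepG2 (multiplexed GAL4-UAS reporters), 24 h chemical exposure, 3 nM 6-alpha-fluorotestosterone + 1.5 nM norgestrel added. RNA → oligo(dT) RT → PCR → 6-FAM primer extension → HpaI cut → CE. Fitted upward vs DMSO.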

Assay [20] has as its target human Caspase 2 (CASP2), CASP2 (gene 835) (UniProt P42575). The assay is described as follows: NVS_ENZ_hCASP2: NovaScreen (NVS) Enzymatic Assay for human Caspase 2 (CASP2) (AID 2283135). The gist of the method:
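Single-point duplicate testing at 25 uM preceded concentration series topping at 50 uM. Activity of the recombinant E. coli-derived protease was followed by fluorescent substrate cleavage 1 h post-dosing, relative to DMSO.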

Assay [21] has as its target human Mitogen-Activated Protein Kinase 1 (MAPK 1), MAPK1 (gene 5594) (UniProt P28482). Nature of the assay: NVS_ENZ_hMAPK1: NovaScreen (NVS) Enzymatic Assay for human Mitogen-Activated Protein Kinase 1 (MAPK 1) (AID 2283175). The gist of the method: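 Cell-free recombinant human MAPK1 enzymatic assay, fluorescence/electrophoretic mobility shift read at 1 h; loss of signal vs DMSO. Primary screen in duplicate at 25 uM; actives (e.g. ≥30% inhibition) run as concentration-response up to 50 uM.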

Molecules are shown by their SMILES. Results filed as inconclusive are left out. Calls of active or inactive are those of the source. The calls were made as follows: active = hit-call score of the fitted dose curve at least 0.9, where 1 is the maximum; inconclusive = response in the unintended direction; inactive = score below 0.9.

human Matrix Metalloproteinase-1 (MMP1), MMP1 (gene 4312), sequence (P03956 whole entry, looked up): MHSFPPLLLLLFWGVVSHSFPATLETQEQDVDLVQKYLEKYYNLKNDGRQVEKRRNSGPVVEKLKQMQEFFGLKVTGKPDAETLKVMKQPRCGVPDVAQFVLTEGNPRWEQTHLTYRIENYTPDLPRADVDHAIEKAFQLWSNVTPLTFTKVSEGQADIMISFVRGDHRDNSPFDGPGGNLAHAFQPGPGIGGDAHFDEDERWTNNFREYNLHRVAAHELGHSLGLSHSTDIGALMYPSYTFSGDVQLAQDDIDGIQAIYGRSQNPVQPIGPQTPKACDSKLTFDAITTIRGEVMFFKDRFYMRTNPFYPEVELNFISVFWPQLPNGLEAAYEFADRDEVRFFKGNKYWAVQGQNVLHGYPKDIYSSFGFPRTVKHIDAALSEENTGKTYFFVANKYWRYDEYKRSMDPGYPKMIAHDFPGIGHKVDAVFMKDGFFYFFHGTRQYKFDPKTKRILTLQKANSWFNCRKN
Androgen receptor (Homo sapiens), sequence (P10275 whole entry, looked up, the tested form may be a part): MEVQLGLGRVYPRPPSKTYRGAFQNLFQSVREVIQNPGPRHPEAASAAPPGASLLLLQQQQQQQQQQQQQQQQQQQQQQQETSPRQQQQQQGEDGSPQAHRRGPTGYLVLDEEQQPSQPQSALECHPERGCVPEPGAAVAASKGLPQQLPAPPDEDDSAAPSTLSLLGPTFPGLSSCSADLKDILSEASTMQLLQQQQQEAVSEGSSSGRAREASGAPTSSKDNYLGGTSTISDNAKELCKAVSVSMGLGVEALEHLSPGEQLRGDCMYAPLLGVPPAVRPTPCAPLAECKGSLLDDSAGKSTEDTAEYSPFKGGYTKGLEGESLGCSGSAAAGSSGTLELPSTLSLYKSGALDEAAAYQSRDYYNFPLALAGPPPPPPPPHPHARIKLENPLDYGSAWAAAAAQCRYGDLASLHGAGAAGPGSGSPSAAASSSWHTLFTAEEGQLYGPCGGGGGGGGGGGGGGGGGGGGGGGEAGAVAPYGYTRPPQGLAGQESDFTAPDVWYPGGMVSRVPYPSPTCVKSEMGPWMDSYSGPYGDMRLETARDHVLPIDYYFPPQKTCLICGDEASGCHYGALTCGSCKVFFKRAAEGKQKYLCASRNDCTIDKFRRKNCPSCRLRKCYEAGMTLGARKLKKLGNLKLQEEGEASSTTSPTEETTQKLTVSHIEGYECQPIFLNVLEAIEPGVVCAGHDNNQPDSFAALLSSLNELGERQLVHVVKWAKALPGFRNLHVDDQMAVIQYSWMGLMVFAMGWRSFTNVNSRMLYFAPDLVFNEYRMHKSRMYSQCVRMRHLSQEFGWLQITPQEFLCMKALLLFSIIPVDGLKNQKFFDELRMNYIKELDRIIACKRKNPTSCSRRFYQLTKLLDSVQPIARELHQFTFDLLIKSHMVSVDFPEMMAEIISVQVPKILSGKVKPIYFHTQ
human MET Proto-Oncogene, Receptor Tyrosine Kinase (MET), MET (gene 4233), sequence (P08581 whole entry, looked up): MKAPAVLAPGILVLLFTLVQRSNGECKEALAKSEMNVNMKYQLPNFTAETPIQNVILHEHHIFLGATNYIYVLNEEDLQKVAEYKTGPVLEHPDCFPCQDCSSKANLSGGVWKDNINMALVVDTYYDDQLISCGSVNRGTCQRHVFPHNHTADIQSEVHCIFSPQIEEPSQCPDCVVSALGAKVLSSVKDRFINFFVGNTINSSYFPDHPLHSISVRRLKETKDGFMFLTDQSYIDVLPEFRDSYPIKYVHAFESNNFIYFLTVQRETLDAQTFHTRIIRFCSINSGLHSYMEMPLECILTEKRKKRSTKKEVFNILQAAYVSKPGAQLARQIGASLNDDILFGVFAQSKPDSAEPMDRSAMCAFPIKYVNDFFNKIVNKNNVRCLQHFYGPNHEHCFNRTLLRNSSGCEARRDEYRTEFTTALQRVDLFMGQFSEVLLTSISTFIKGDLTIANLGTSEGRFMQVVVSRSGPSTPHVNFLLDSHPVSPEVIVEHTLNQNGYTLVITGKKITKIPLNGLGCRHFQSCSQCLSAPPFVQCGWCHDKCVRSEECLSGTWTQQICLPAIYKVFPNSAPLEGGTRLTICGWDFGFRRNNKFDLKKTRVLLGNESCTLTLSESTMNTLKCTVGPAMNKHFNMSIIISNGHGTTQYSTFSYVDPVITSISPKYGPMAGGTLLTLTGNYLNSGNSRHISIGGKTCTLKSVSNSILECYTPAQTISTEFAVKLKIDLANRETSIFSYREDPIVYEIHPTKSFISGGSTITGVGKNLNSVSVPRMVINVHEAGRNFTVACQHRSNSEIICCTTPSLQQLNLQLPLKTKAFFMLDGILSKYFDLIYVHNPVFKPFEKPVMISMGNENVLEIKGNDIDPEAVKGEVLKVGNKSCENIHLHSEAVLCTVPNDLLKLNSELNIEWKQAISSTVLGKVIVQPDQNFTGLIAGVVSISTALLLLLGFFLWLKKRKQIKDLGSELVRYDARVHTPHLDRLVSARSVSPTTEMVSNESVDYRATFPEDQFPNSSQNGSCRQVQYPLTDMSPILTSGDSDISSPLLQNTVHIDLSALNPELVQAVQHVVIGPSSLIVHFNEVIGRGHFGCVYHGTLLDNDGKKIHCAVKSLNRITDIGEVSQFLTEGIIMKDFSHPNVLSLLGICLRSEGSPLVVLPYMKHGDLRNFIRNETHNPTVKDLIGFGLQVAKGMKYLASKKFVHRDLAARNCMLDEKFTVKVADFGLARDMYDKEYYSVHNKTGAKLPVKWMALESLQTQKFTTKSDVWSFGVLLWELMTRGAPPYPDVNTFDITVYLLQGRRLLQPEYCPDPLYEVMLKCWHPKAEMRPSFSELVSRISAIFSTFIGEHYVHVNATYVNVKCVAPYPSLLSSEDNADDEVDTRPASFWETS
rat Monoamine Oxidase, MAO-B, Central (MAOBC), Maob (gene 25750), sequence (P19643 whole entry, looked up): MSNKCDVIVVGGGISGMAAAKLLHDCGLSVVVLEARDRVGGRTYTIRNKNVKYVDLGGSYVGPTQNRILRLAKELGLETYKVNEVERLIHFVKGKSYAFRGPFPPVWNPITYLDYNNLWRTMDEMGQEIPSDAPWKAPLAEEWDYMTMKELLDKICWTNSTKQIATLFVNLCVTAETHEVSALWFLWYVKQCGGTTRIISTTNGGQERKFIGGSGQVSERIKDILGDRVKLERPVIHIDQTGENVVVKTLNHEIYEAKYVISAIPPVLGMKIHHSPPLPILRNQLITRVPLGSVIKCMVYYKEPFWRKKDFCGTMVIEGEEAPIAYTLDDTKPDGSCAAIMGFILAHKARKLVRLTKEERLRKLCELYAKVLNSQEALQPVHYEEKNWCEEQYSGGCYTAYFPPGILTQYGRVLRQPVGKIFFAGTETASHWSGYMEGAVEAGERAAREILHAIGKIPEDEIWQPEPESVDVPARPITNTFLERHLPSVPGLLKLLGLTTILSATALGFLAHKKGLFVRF
human Acetylcholinesterase (AChE), ACHE (gene 43), sequence (P22303 whole entry, looked up): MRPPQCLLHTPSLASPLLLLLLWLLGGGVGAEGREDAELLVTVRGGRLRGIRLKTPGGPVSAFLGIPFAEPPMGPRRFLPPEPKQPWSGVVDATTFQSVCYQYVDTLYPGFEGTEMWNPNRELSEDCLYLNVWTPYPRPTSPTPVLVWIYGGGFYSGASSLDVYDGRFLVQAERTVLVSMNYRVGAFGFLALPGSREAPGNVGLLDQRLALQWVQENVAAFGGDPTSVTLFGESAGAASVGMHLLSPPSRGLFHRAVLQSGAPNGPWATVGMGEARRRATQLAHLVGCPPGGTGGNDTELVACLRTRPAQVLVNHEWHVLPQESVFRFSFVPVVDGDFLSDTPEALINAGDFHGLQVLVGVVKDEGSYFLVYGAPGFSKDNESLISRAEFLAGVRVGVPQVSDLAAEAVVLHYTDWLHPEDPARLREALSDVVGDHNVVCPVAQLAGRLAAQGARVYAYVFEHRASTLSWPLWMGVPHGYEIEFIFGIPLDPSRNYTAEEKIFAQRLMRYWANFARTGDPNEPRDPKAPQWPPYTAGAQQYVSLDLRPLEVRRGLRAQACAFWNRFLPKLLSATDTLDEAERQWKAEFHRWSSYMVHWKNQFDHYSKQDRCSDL
rat Oxytocin Receptor (OXT), Oxtr (gene 25342), sequence (P70536 whole entry, looked up): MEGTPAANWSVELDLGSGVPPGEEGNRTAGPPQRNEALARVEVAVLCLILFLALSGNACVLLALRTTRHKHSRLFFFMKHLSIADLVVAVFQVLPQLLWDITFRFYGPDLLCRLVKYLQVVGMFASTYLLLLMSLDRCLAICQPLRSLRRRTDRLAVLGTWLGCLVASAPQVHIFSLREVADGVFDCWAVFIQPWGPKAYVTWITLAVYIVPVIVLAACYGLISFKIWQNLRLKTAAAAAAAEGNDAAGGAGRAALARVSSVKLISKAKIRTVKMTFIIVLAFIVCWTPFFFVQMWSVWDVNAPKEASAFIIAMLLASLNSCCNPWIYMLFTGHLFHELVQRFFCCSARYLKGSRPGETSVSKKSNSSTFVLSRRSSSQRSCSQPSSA
human Phosphatase and Tensin Homolog (PTEN), PTEN (gene 5728), sequence (P60484 whole entry, looked up): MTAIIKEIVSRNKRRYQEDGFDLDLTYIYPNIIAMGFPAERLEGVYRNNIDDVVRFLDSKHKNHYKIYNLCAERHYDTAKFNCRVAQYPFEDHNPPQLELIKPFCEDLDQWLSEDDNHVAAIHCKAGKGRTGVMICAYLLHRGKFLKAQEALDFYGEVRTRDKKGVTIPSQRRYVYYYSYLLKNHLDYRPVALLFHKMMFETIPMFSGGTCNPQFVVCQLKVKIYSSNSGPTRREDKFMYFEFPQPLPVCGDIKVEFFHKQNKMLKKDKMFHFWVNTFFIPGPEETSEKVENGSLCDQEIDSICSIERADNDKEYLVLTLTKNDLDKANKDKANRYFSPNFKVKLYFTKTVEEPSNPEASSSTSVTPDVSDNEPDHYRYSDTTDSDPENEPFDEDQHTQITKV
rat Monoamine Oxidase, MAO-B, Peripheral (MAOBP), Maob (gene 25750), sequence (P19643 whole entry, looked up): as the sequence (P19643 whole entry, looked up) above

Broadly, the AC50 is the concentration at which the activity in the assay is half-maximal. For `O=C(c1ccc(O)cc1O)c1ccc(O)cc1O`, the result in assay [1] and in [6] was inactive. Besides, the AC50 is 22.2 µM (active) in assay [2]; 25 µM (active) in assay [3]; 0.935 µM (active) in assay [4]; 12.9 µM (active) in [5]; 6.91 µM (active) in assay [7].
As for `COc1ccc(S(=O)(=O)N2C(=O)[C@@](c3ccccc3OC)(N3C[C@H](O)C[C@H]3C(=O)N(C)C)c3cc(Cl)ccc32)c(OC)c1`, the call in assay [1], in assay [8], in assay [9] and in assay [5] was inactive. Further, the AC50 in assay [10] is 0.0663 µM (active).
As to `O=C(c1ccccc1)c1ccccc1`, the result in assay [1] and in [8] was inactive.
Regarding `COCCOCCOC`, the compound was classed as inactive in [1] and in assay [9]. Moreover, the AC50 in [4] was 39.7 µM (active).
With `CCN(Cc1cccnc1)C(=O)c1cccc(Cl)c1[C@]1(C)C(=O)N(Cc2ccc(OC)cc2OC)c2ccc(Cl)cc21`, the outcome in assay [1], in [11] and in assay [8] was inactive. Further, the AC50 in assay [9] was 9.73 µM (active); in [10] it was 0.0728 µM (active); in [12], 15.1 µM (active).
In the case of `Clc1cc(Cl)c(-c2c(Cl)c(Cl)cc(Cl)c2Cl)cc1Cl`, the compound was called inactive in assay [1]. In addition, the AC50 in assay [13] is 12.5 µM (active).
In the case of `CCCCCCCCCCCCCC[P+](CCCC)(CCCC)CCCC`, the compound was called inactive in [1]. Also, the AC50 in assay [14] was 9.76 µM (active); in assay [3], 5.1 µM (active); in assay [15], 14.5 µM (active); in [16] it was 15.3 µM (active).
Regarding `O=C(O)c1cccc(N(Cc2cccnc2)c2ccc(OC(F)F)c(OC(F)F)c2)c1`, the call in assay [1], in assay [5] and in assay [17] was inactive. In assay [11], the concentration at half-maximal activity (AC50) is 8.26 µM (active).
Consider `CCc1cccc(C)c1N(C(=O)CS(=O)(=O)O)C(C)COC` (centres undefined), for which the outcome in [1] and in assay [13] was inactive.
As to `Cc1c2ccccc2c(C)c2c1ccc1ccccc12`, the compound was called inactive in assay [1], in assay [18] and in assay [19].
`Oc1cc2ccccc2c2ccccc12`: in assay [1], the compound was called inactive. The AC50 was 11.1 µM (active) in assay [18], 14.6 µM (active) in assay [20], 3 µM (active) in assay [4] and 1.2 µM (active) in assay [7].
Take `CN(C)C(=O)C1(N2CCCCC2)CCN(CC[C@@]2(c3ccc(Cl)c(Cl)c3)CN(C(=O)c3ccccc3)CCO2)CC1`: in [1], the compound was called inactive. The AC50 in assay [11] is 4.93 µM (active); in assay [9], 17.1 µM (active).
Turning to `Cc1ccc(-c2cc(C(F)(F)F)nn2-c2ccc(S(N)(=O)=O)cc2)cc1`, the call in assay [1] and in assay [21] was inactive.

For the origin of these results see PubChem BioAssay (EPA / NIEHS).
